# Source: PubChem BioAssay (Tox21)
# Results filed as inconclusive are left out. Unmarked numbers belong to inactive results. The source made the active and inactive calls. Calls follow the shape of the dose curve; as a rule, active = well fitted cell-killing curve with a large enough effect in the repeat runs; inconclusive = weak or mixed curves, or effect the other way; inactive = flat fitted curve, though single readings scatter.
# Experiment: cAMP Responsive Elements (CRE) small molecule antagonists, cell-based qHTS assay: qHTS cell viability counter screen (AID 2060913); also: nearly all actives have a fitted effect of over 40% in size
# Conditions: CRE-bla HEK293T viability, CellTiter-Glo luminescence, 5 h; series mostly up to 92.4 µM; viability change, negative = cytotoxic: at the top concentration
# Excerpt: U.S. Tox21 Program National Center for Advancing Translational Sciences [NCATS] Division of Preclinical Innovation [DPI] U.S. Environmental Protection Agency [EPA] National Institutes of Environmental Health Sciences [NIEHS] National Toxicology Program [NTP] U.S. Food and Drug Administration [FDA] Tox21 Assay Overview: CREB (cyclic-AMP Responsive Element Binding Protein) is a cellular transcription factor. It binds to certain DNA sequences called cAMP Responsive Elements (CRE) and regulates the transcription of the genes. […] This cell line can be used to find agonists/antagonists of the cyclic AMP signaling pathway. The activation of the report gene under culture conditions can be detected by fluorescence intensity. This cell line has been used to screen the Tox21 10K compound library to identify agonists that induce oxidative stress. The cytotoxicity of the Tox21 compound library against the CRE-bla cell line was tested in parallel by measuring the cell viability using CellTiter-Glo assay (Promega, Madison, WI) in the same wells.
# Tox21 Assay Protocol Summary: CRE-bla Hek 293T cells were suspended in assay medium (DMEM containing 10% dialyzed FBS, 0.1 mM NEAA, 1 mM sodium pyruvate and 25 mM HEPES) and dispensed at 2,000 cells/4 uL /well into 1536-well black wall/clear bottom plates using a Multidrop Combi (ThermoFisher Scientific, Waltham, MA) dispenser. After the assay plates were incubated at 37 C/5% CO2 for 18 hrs, 23 nL of compounds dissolved in DMSO, positive controls or DMSO only was transferred to the assay plate by a pintool workstation (Kalypsys, San Diego, CA), followed by addition of 1 uL of 1.25uM NKH477 (0.25 uM as final concentration) in assay medium using a Flying Reagent Dispenser (Aurora Discovery, San Diego, CA). The plates were incubated at 37 C and 5% CO2 for 3 hrs. Then 1 uL of LiveBLAzer B/G FRET substrate (Invitrogen, Carlsbad, CA) was added to each well using Bioraptr Flying Reagent Dispenser (FRD, Aurora Discovery, San Diego, CA). The plates were incubated at room temperature for 2 h, then fluorescence intensities were measured using an Envision plate reader (PerkinElmer, Shelton, CT) at Excitation 405nm, Emission 460nm and 530nm. The % activity was determined from the ratio of 460nm/530nm. For cell viability readout that measures cytotoxicity, 4 uL /well of CellTiter-Glo reagent was added into the assay plates using Bioraptr FRD. After 30 min incubation at room temperature, the luminescence intensity in the assay plates was measured using a ViewLux (PerkinElmer, Shelton, CT) plate reader.
# % is scaled to controls: 0 for no effect and ±100 for the full control effect; potency is read from the fitted curve at half-maximal effect.
SMILES,"viability change, negative = cytotoxic",Potency
Cc1[nH]cnc1CN1CCc2c(c3ccccc3n2C)C1=O,11.2% [at 42.5 µM],–
O=C1C(c2[nH]c3ccccc3c2O)=Nc2ccccc21,–,inactive
CCCCCCCC[Si](OCC)(OCC)OCC,9.4%,–
Cc1cc(C)c(C=O)c(C)c1,12.7%,–
CCCCN1C=CN(C)C1,7.21% [at 18.9 µM],–
CCC(CO)CO,0.0375%,–
O=c1cccc[nH]1,-0.124%,–
C[N+](C)(C)CCOC(N)=O,-0.465% [at 42.5 µM],–
SC1CCCC1,-1.11%,–
COCCc1ccc(OCC(O)CNC(C)C)cc1 (stereo not given),–,inactive
OC(CCN1CCCC1)(c1ccccc1)C1CCCCC1 (stereo not given),-0.579% [at 42.5 µM],–
COc1cc(Cc2cnc(N)nc2N)cc(OC)c1OC,–,inactive
CNc1ccc([N+](=O)[O-])cc1,4.39%,–
CCCCCCC(CCCCCCCCCCC(=O)OCC(COC(C)=O)OC(C)=O)OC(C)=O (stereo not given),4.53% [at 42.5 µM],–
Cc1onc(-c2c(Cl)cccc2Cl)c1C(=O)N[C@@H]1C(=O)N2[C@@H]1SC(C)(C)[C@@H]2C(=O)O,3.04% [at 42.5 µM],–
Cn1c(=O)c2c(ncn2CC(=O)O)n(C)c1=O,4.82% [at 42.5 µM],–
CC(O)C(=O)O (stereo not given),–,inactive
c1ccc(CN(CC2=NCCN2)c2ccccc2)cc1,1.89% [at 42.5 µM],–
C[C@@H](O)[C@H]1C(=O)N2C(C(=O)O)=C(S[C@@H]3CN[C@H](CNS(N)(=O)=O)C3)[C@H](C)[C@H]12,1.01% [at 42.5 µM],–
CCCC(C)CO (stereo not given),4.46%,–

SMILES,"viability change, negative = cytotoxic",Potency
CCCCOCCOCCO,–,inactive
CC(=O)OCC(=O)Nc1cc(C#N)cc(NC(=O)COC(C)=O)c1Cl,5.69% [at 42.5 µM],–
Fc1ccc(Br)cc1,–,inactive
CC(=O)c1ccccc1[N+](=O)[O-],-2.05%,–
C1OCOCO1,16.2%,–
Cc1ccc(S(=O)(=O)NC2CCCCC2)cc1,-8.51%,–
Oc1ccc(N=Nc2ccccc2)cc1,-16.7%,–
NC/C=C/C(=O)O,-3.05% [at 42.5 µM],–
CCCCCCCCCCn1cc[n+](CCCCCCCCCC)c1C,–,24.4 µM (active)
CC(C)=CCC/C(C)=C/C(=O)O,1.16%,–
COC(=O)c1cc(Cl)ccc1OC,0.197% [at 42.5 µM],–
OCCC(F)(F)C(F)(F)C(F)(F)C(F)(F)C(F)(F)C(F)(F)F,4.17%,–
Cc1cc(S(=O)(=O)O)c(N)cc1Cl,-10.8%,–
CCCC[P+](C)(CCCC)CCCC,-15.8%,–
N#CCC(=O)NN,2.85% [at 42.5 µM],–
c1ccc2occc2c1,-4.12%,–
CCCc1ccccc1O,0.773%,–
CC1(C)S[C@@H]2[C@H](NC(=O)C(c3ccccc3)S(=O)(=O)O)C(=O)N2[C@H]1C(=O)O (stereo not given in full),1.77% [at 42.5 µM],–
O=C(O)CN(CCOCCOCCN(CC(=O)O)CC(=O)O)CC(=O)O,-0.164% [at 0.349 µM],–
COC(=O)CSc1cc(N=c2sc(=O)n3n2CCCC3)c(F)cc1Cl,0.536%,–
